59 compounds from ChEMBL document CHEMBL1157539, “Thousands of chemical starting points for antimalarial lead identification” (Nature, 2010) can be followed below.

Values joined by “and” are separate entries in the source; they are usually repeats but may differ in a detail not shown here. Equal entries are not always repeated.

A word on the Inhibition: it is how much of the control response was suppressed. High values mean a response far below the control, low ones a response near the control.

Holding throughout (type): functional
The test system of assay [1] is Plasmodium falciparum. As to the kind of experiment: GSK_TCMDC: Inhibition of Plasmodium falciparum 3D7 in whole red blood cells, using parasite LDH activity as an index of growth. Test compounds present at 2uM.
The test system of assay [2] is Plasmodium falciparum. As to the kind of experiment: GSK_TCMDC: Inhibition of Plasmodium falciparum Dd2 in whole red blood cells, using parasite LDH activity as an index of growth. Test compounds present at 2uM.
The subject of the next assay is HepG2. Description: GSK_TCMDC: Percent inhibition of human HepG2 cell line. Test compounds present at 10uM.

As for `CC(C)N1CCC(N(Cc2ccc(-c3ccc(Cl)cc3)cc2)C(=O)Cn2c(CCc3cccc(F)c3F)nc(=O)c3ccccc32)CC1.O=C(O)C(O)C(O)C(=O)O`, the Inhibition came out at 86% with Plasmodium falciparum [1], 70% in the assay with Plasmodium falciparum [2] and 61% with HepG2.
On the same counts, the results for `COc1ccc2nc(N=C3NC4(c5ccccc5)NC(=Nc5nc6ccc(OC)cc6[nH]5)NC4(c4ccccc4)N3)[nH]c2c1.O=C(O)C(F)(F)F` (configuration not stated) are 100%, 85% and 0%.
The matching figures for `Cc1cc2nc(-c3ccc(C(=O)NCc4cccc(F)c4)cc3)[nH]c2cc1C`: 91%, 6% and 0%.
The matching figures for `CC(C)(C)CN1C(=O)C(c2ccccc2)(c2ccccc2)N=C1N.O=CO`: 98%, 94% and 32%.
In the case of `O=C(NCCCCCN1CCC(c2c[nH]c3ccccc23)CC1)Nc1ccc(Br)cc1`, the Inhibition was determined as 91% in the assay with Plasmodium falciparum [1], 0% in the assay on Plasmodium falciparum [2] and 24% in the assay with HepG2.
The matching figures for `Cc1[nH]c(C)c(-c2ccc(OCc3ccc(F)cc3)cc2)c(=O)c1Br`: 98%, 97% and 16%.
The matching figures for `COc1cccc(CNC(=O)c2cnc(N3CCN(c4ccncc4)CC3)c(Cl)c2)c1.O=C(O)C(F)(F)F`: 89%, 12% and 25%.
The matching figures for `COc1cc(NC(=O)Nc2cccc3ccccc23)c(OC)cc1Cl`: 97%, 71% and 0%.
As to `COc1ccc2nc3cc(Cl)ccc3c(NCCc3ccccc3)c2c1.Cl`, the Inhibition is given as 94% with Plasmodium falciparum [1], 82% in the assay with Plasmodium falciparum [2] and 0% with HepG2.
Regarding `CC(C)C[C@H](NC(=O)c1cc2ccccc2s1)C(=O)N[C@H]1CCN(Cc2ccc(OCCCN(C)C)c(Cl)c2)C1.O=C(O)C(F)(F)F`, the Inhibition is given as 100% in the assay on Plasmodium falciparum [1], 89% with Plasmodium falciparum [2] and 83% in the assay on HepG2.
The matching figures for `Cl.Oc1ccc2[nH]c(-c3cccs3)nc2c1CN1CCC(N2CCCC2)CC1`: 100%, 13% and 6%.
The matching figures for `Cc1cccc2nc(-c3cccc(-c4cccc(CNCCNC(=O)c5ccnn5C)c4)c3)[nH]c12.O=C(O)C(F)(F)F`: 100%, 71% and 26%.
The matching figures for `COc1ccc(-c2ccc(NC(=O)c3ccc(C#N)cc3)cc2)cc1CN1CCC(O)CC1.O=C(O)C(F)(F)F`: 94%, 28% and 24%.
Take `COc1ccc(Oc2cnc(N)nc2N)c(C(C)C)c1`: the Inhibition is given as 97% in the assay on Plasmodium falciparum [1], 0% in the assay on Plasmodium falciparum [2] and 58% with HepG2.
The matching figures for `Br.C=CCc1cc(C)ccc1OCCCON1C(N)=NC(N)=NC1(C)C`: 96%, 96% and 64%.
On the same counts, the results for `Br.COc1ccc(CCCON2C(=N)N=C(N)NC2(C)C)cc1` are 95%, 94% and 61%.
Consider `Oc1c(C(Nc2ccccn2)c2ccco2)cc(Cl)c2cccnc12` (configuration not stated), for which the Inhibition in the assay with Plasmodium falciparum [1] was 87%; in the assay with Plasmodium falciparum [2], 65%; with HepG2, 41%.
On the same counts, the results for `O=S(=O)(Nc1ccc(CCN2CCC(N3CCCCC3)CC2)cc1)c1ccc(Cl)cc1` are 100%, 18% and 23%.
The matching figures for `FC(F)(F)c1ccc2[nH]c(-c3cccc(-c4ccc(CNCc5ccccc5)cc4)c3)nc2c1.O=C(O)C(F)(F)F`: 100%, 99% and 25%.
On the same counts, the results for `CN1CC[C@@H](Oc2cc(NC(=O)Nc3ccccc3Br)ccc2Cl)C1` are 100%, 6% and 26%.
As for `COc1ccc2[nH]c(C)cc(=NN=Cc3ccc(Cl)cc3)c2c1`, the values for the Inhibition in the assay on Plasmodium falciparum [1], in the assay with Plasmodium falciparum [2] and in the assay on HepG2 were 100%, 100% and 2%, respectively.
For the compound `CCCC(=O)c1cnc2c(OCCCc3c[nH]cn3)cccc2c1Nc1c(C)cccc1C`, the results for the Inhibition with Plasmodium falciparum [1], in the assay on Plasmodium falciparum [2] and with HepG2 were 98%, 14% and 20%, respectively.
The matching figures for `COc1ccc2nccc([C@@H](O)CN3CCC(NC(=O)c4ccc(Cl)c([N+](=O)[O-])c4)CC3)c2c1`: 88%, 43% and 14%.
Turning to `Cl.N#Cc1ccc2c(c1)CN(CC[C@H]1CC[C@H](NC(=O)/C=C/c3c[nH]c4ccccc34)CC1)CC2`, the Inhibition in the assay on Plasmodium falciparum [1] was 92% and 97%; in the assay on Plasmodium falciparum [2] it was 24% and 27%; in the assay with HepG2, 20% and 10%.
As for `CN(C)C(CNC(=O)c1cc(-c2ccncc2)c(-c2ccc(NC(=O)Nc3cccc(F)c3)cc2)o1)c1ccccc1.O=C(O)C(F)(F)F` (configuration not stated), the Inhibition in the assay with Plasmodium falciparum [1] turned out to be 100%; in the assay on Plasmodium falciparum [2] it was 99%; in the assay on HepG2, 11%.
Consider `CN(C)C(CNc1ncnc2cc(Cl)ccc12)Cc1ccccc1` (configuration not stated), for which the Inhibition with Plasmodium falciparum [1] stood at 96%; in the assay with Plasmodium falciparum [2] it was 88%; with HepG2, 13%.
The matching figures for `O=S(=O)(c1c(Cl)cccc1Cl)N1CCCCC(c2ccc(C(F)(F)F)cc2)=N1`: 99%, 98% and 11%.
The matching figures for `COc1cccc(C(=O)Nc2ccc(-c3nc4ccccc4[nH]3)cc2)c1`: 95%, 19% and 28%.
The matching figures for `Br.C=CCN1Cc2c(O)cccc2C(c2ccc(O)c(O)c2)C1` (configuration not stated): 97%, 6% and 0%.
For the compound `CCN(CC)CCN(Cc1ccc(-c2ccc(C(F)(F)F)cc2)cc1)C(=O)c1c[nH]c2ccc(Br)cc12`, the Inhibition in the assay on Plasmodium falciparum [1] worked out at 90%; in the assay with Plasmodium falciparum [2], 74%; with HepG2, 80%.
On the same counts, the results for `Cc1cccc2nc(-c3cccc(-c4ccc(NC(=O)c5cccc(C(N)=O)c5)cc4)c3)[nH]c12` are 100%, 61% and 25%.
The matching figures for `Cc1ccc(S(=O)(=O)c2nc(S(=O)(=O)c3ccccc3)sc2NCC2CCCO2)cc1` (configuration not stated): 88%, 17% and 4%.
For `COc1ccc(CNCc2ccc(F)cc2)cc1-c1ccc(S(=O)(=O)NCCN2CCCC2)c(C)c1.O=C(O)C(F)(F)F`, the Inhibition in the assay with Plasmodium falciparum [1] was 98%; in the assay with Plasmodium falciparum [2] it was 56%; with HepG2, 55%.
For the compound `C=CCc1cc(OC)ccc1OCCCOc1c(C)nc(N)nc1N.Cl`, the Inhibition in the assay on Plasmodium falciparum [1] is 92%; in the assay with Plasmodium falciparum [2] it was 97%; in the assay with HepG2, 67%.
On the same counts, the results for `Nc1nc2ccc(S(=O)(=O)Nc3ccc(C(=O)N[C@@H](CCC(=O)O)C(=O)O)c(F)c3)cc2c(=O)[nH]1` are 97%, 16% and 37%.
`O=c1cc(NCCC(CNCCc2ccccc2)NCc2cc(Br)cc(Br)c2)[nH]c2ccccc12` (configuration not stated): the Inhibition turned out to be 98% in the assay on Plasmodium falciparum [1], 47% with Plasmodium falciparum [2] and 3% with HepG2.
For `Cc1ccc(Cc2c[nH]c(NCCSCc3ccc(CN(C)C)s3)nc2=O)cn1`, the Inhibition in the assay with Plasmodium falciparum [1] is on record as 95%; in the assay on Plasmodium falciparum [2] it was 0%; with HepG2, 3%.
On the same counts, the results for `Cc1cccc2nc(-c3ccc(-c4cccc(NC(=O)Nc5ccccc5)c4)cc3)[nH]c12` are 100%, 14% and 18%.
With `COc1ccc(CNCc2ccc(-c3ccc(CNCCc4ccccc4)cn3)cc2)cn1.O=C(O)C(F)(F)F`, the values for the Inhibition with Plasmodium falciparum [1], in the assay with Plasmodium falciparum [2] and in the assay on HepG2 were 97%, 44% and 16%, respectively.
Regarding `Cc1cccc(OCC2CCN(c3ncc(C(=O)NC4CC4)cc3Cl)CC2)c1`, the Inhibition in the assay with Plasmodium falciparum [1] is 90%; in the assay on Plasmodium falciparum [2], 78%; with HepG2, 0%.
The matching figures for `Cc1cc(NCCC(=O)NCCOc2ccccc2)nc(NCc2ccccc2C)n1.O=C(O)C(F)(F)F`: 92%, 29% and 17%.
The matching figures for `Cc1cc(O)c(C(C)C)cc1C1(c2cc(C(C)C)c(O)cc2C)OC(=O)c2ccccc21`: 95%, 18% and 8%.
Regarding `COc1cccc(CNC(=O)[C@@H]2CN(C(=O)c3ccccc3)CCN2)c1.O=C(O)C(F)(F)F`, the values for the Inhibition in the assay with Plasmodium falciparum [1], in the assay on Plasmodium falciparum [2] and with HepG2 were 92%, 0% and 4%, respectively.
The matching figures for `CC(C)C[C@@H](C(=O)Nc1ccc(Cc2ccc(NC(=O)[C@H](CC(C)C)N(C)C(=O)OC(C)(C)C)cc2)cc1)N(C)C(=O)OC(C)(C)C`: 92%, 57% and 17%.
The matching figures for `CN1CCC(N2CCN(Cc3cccc(-c4ccc(-c5nc6ccccc6[nH]5)cc4)c3)CC2)CC1.O=C(O)C(F)(F)F`: 100%, 99% and 56%.
On the same counts, the results for `Cc1cc(C)nc(-n2[nH]c(C)c(Cc3ccc(C(C)(C)C)cc3)c2=O)n1` are 88%, 61% and 0%.
On to `CCN(C)CCCn1c(N(C)C)nc2cc(-n3cnc4cc(-c5ccc(Cl)cc5)sc4c3=O)ccc21.O=C(O)C(F)(F)F`, for which the Inhibition in the assay on Plasmodium falciparum [1] turned out to be 80%; in the assay on Plasmodium falciparum [2], 12%; in the assay with HepG2, 83%.
Regarding `Cc1n[nH]c2ccc(-c3ccc4nccc(N5CCC(N)CC5)c4c3)cc12.Cl`, the Inhibition with Plasmodium falciparum [1] came out at 100%; with Plasmodium falciparum [2], 100%; in the assay with HepG2 it was 67%.
For `Cn1nc(-c2ccccc2F)c2cc(C(=O)Nc3cccnc3)sc21`, the Inhibition stood at 92% in the assay with Plasmodium falciparum [1], 82% in the assay with Plasmodium falciparum [2] and 5% in the assay on HepG2.
Regarding `Cc1[nH]c2ccccc2c1CC1CCN(CC2CCN(C(=O)/C=C/c3ccc(Cl)c(Cl)c3)CC2)CC1`, the Inhibition in the assay with Plasmodium falciparum [1] is 92%; in the assay on Plasmodium falciparum [2] it was 14%; with HepG2, 34%.
The matching figures for `CCN(CC)S(=O)(=O)n1ncc2c3c(N)nc(N)nc3ccc21.Cl`: 93%, 16% and 67%.
On the same counts, the results for `Cc1nc(N)nc(N)c1-c1cccc(Cl)c1` are 88%, 0% and 60%.
On the same counts, the results for `CCCCCCCN1CC[C@@H](CCCc2ccnc3ccc(OCCCCNC(N)=O)cc23)[C@@H](CC)C1.O=C(O)C(=O)O` are 93%, 18% and 41%.
As for `Cc1noc(C)c1-c1ccc2c(Nc3ccccc3N3CCOCC3)c(C(=O)NCc3ccccc3)cnc2c1.Cl`, the Inhibition worked out at 91% in the assay on Plasmodium falciparum [1], 6% in the assay on Plasmodium falciparum [2] and 23% in the assay with HepG2.
Regarding `CCC(CSC1CCCCC1)N(C)CCN(C)C(CC)CSC1CCCCC1.Cl` (configuration not stated), the Inhibition worked out at 98% in the assay on Plasmodium falciparum [1], 98% in the assay with Plasmodium falciparum [2] and 84% in the assay on HepG2.
For the compound `CCCCC1=CC2C(=O)C(C(=O)OC)=CN=C2C=C1OCc1ccccc1` (configuration not stated), the Inhibition was determined as 99% in the assay on Plasmodium falciparum [1], 98% with Plasmodium falciparum [2] and 7% with HepG2.
The matching figures for `CC(Cc1ccc(C(=O)N2CCN(C(=O)c3ccc(CC(C)NCCc4cccc(Cl)c4)cc3)CC2)cc1)NCCc1cccc(Cl)c1` (configuration not stated): 100%, 85% and 99%.
`CC(C)Oc1ccc2c(c1)OC(c1ccccc1)(C(F)(F)F)NC2=O` (configuration not stated): the Inhibition stood at 100% in the assay on Plasmodium falciparum [1], 98% in the assay with Plasmodium falciparum [2] and 0% with HepG2.
As to `Cc1cc(Nc2ncc(Cl)c(Nc3ccccc3C(N)=O)n2)n[nH]1`, the Inhibition in the assay with Plasmodium falciparum [1] stood at 98%; in the assay on Plasmodium falciparum [2] it was 96%; in the assay with HepG2 it was 70%.
